# Screening data (PubChem)
# A selection: hits, their analogues and other compounds. The true share with any hit is near 15%.
# RORg inh: ROR gamma (mouse) transcription inhibition; P51450; Drosophila S2 Gal4-RORgamma UAS-luciferase reporter, 20 h; Potency, µM (top dose mostly 53.6 µM), inactives show at the top dose activity change, negative = inhibition, actives largely listed as inhibitors; hit rate 5.4% among 310,000; further: nearly all actives have a fitted effect of over 60% in size
#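 Compounds are pin-transferred onto Drosophila Schneider cells expressing a copper-inducible Gal4–ROR gamma transactivation domain fusion. After 1 hr, copper sulfate is added to 700 uM final; luciferase is read 20 hr later.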
# VP16 counter: counter-screen for ROR gamma inhibitors: Gal4-VP16 reporter | Drosophila S2 Gal4-VP16 UAS-luciferase, luminescence, 20 h | Potency, µM (highest dose often 53.6 µM), for the others: top-dose activity, negative = inhibition, actives largely listed as inhibitors | hit rate 3.5% among 310,000 | AID 2546;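 further: Gal4-VP16 expression switched on by copper sulfate through the metallothionein promoter; nearly all actives have a fitted effect of over 50% in size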
# ALOX12 inh: inhibitors of human 12S-lipoxygenase ALOX12; Potency, µM (series often up to 108 µM), for inactives: at the top dose activity change, negative = inhibition, hits mostly inhibitors; purified 12hLO, xylenol orange hydroperoxide absorbance; hit rate 1.1% among 580,000
# Target sequence (P18054 whole entry, looked up): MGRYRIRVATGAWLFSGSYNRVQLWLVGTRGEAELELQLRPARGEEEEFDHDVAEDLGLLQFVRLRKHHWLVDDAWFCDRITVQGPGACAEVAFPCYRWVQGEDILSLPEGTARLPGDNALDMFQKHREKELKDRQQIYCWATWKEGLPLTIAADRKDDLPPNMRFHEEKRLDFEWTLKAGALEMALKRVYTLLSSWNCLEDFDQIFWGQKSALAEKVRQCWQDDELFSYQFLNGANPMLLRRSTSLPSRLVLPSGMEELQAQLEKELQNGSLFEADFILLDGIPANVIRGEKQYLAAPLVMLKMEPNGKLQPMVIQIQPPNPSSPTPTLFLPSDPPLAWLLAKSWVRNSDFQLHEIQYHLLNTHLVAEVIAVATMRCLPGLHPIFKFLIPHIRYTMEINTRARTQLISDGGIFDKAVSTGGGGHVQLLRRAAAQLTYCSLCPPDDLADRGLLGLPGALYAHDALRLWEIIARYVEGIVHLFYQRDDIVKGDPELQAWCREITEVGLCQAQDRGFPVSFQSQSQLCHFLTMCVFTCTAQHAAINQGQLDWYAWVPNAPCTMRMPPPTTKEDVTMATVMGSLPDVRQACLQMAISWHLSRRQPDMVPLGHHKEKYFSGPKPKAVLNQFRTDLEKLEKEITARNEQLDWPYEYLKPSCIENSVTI
#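 Hydroperoxide product was detected by ferrous iron/xylenol orange as the 573 to 405 nm absorbance ratio. Arachidonic acid at 40 uM (final) was turned over for 30 min at room temperature by 150 nM human 12hLO, pH 7.0 Hepes buffer, after 15 min compound preincubation.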
# ELG1 DNA repair: blocks ELG1-dependent DNA repair in HEK293T cells | Potency, µM (top dose mostly 46.1 µM), for the others: top-dose activity change, negative = inhibition, usual class: inhibitors | hit rate 2.3% among 330,000 | AID 504467 | HEK293T ELG1-luciferase reporter, luminescence, 16 h; DNA damage induced by 5-fluorouridine; further: nearly all actives have a fitted effect of over 55% in size
#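 In this reporter screen, reduction of luminescence relative to DMSO vehicle indicated activity. Compounds and 5-fluorouridine were added together to 2,000 cells per well, incubated for 16 hr at 37 °C, then developed with ONE-Glo.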
# TDP1 cell CPT: DT40-hTDP1 cell growth loss with CPT; chicken DT40 Tdp1-/-;hTDP1 cells + 20 nM CPT, ATP luminescence, 48 h; Potency, µM (series often up to 46.2 µM), for inactives: at the top dose activity change, negative = growth inhibition, most hits filed as inhibitors; hit rate 12% among 420,000; further: nearly all actives have a fitted effect of over 55% in size
#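 Cell growth measured by CellTiter-Glo luminescence after a minimum 48 h, 37 C compound exposure with 20 nM CPT in Tdp1-knockout DT40 cells stably expressing hTDP1, seeded 400/well; qHTS titration format.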
# TDP1 cell noCPT: qHTS for Inhibitors of human tyrosyl-DNA phosphodiesterase 1 (TDP1): qHTS in cells in absence of CPT; DT40 Tdp1-/- hTDP1 cells, no CPT, ATP luminescence, 48 h; Potency, µM (doses to about 46.2 µM), for the others: at the top dose activity change, negative = growth inhibition, most hits filed as inhibitors; hit rate 15% among 420,000; AID 686978, 2013; further: nearly all actives have a fitted effect of over 55% in size
#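 Camptothecin absent (DMSO only). Human TDP1-complemented DT40 knockout cells, 400 cells/well, 37 °C for minimum 48 hr; ATP measured via CellTiter-Glo, 30 min dark incubation, luminescence.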
# Numbers without * were called inactive; i = inactive; ? = inconclusive; . = not tested or not shown; [ ] = remark or other dose. The call rests on the fitted dose curve; in most records, active means well fitted curve in the direction sought with a large enough effect; inconclusive means small, poorly fitted or top-dose-only effect, or another doubt; inactive means no such curve, though single readings can be large; an effect the other way counts as inactive or inconclusive. On the % scale 0 is the no-effect control and ±100 the full control effect; potency means the concentration at half of the fitted maximal effect.
SMILES,RORg inh,VP16 counter,ALOX12 inh,ELG1 DNA repair,TDP1 cell CPT,TDP1 cell noCPT
O=C(c1ccno1)N1CCOC[C@H](Oc2ccc(C(F)(F)F)cn2)C1,.,.,8.4%[176 µM],.,.,.
COc1ccc(OC)c(NC(=O)CC2SC(=Nc3ccc(F)cc3)N(CCC3=CCCCC3)C2=O)c1 (stereo not drawn),?,?,-29.3%,?,?,?
COc1ccc(CN[C@H]2[C@H](O)[C@H](O)C[C@@H]2c2ccc(C(F)(F)F)cc2)cc1,.,.,47.2%[176 µM],.,.,.
NC(=O)CCCn1c(C(=O)c2cc(Cl)c(N)c(Cl)c2)c2ccc(C(F)(F)F)cc2[n+]1[O-],.,.,?,-23.0%,?,18.4µM*
COc1ccc(CNC(=O)Oc2ccccc2)cc1Cl,6.3%,6.5%,0.0%,8.2%,?,11.6µM*
C=CCN(c1ccccc1OC)S(=O)(=O)c1cccc(C(=O)OCC(=O)c2c[nH]c3ccccc23)c1,-8.9%[10 µM],-10.6%,-30.1%,23.1µM*,?,23.1µM*
Cc1cc(C)cc(NC(=O)C2CCCN2S(=O)(=O)c2ccc3nc(-c4ccccc4)[nH]c3c2)c1 (stereo not drawn),.,.,-8.2%,.,?,14.6µM*
O=C(C[n+]1cccc(NC(=O)c2ccccc2)c1)c1ccc(NC(=O)c2ccccc2)cc1,30.9%,17.5%,18.1%,12.0%,23.1µM*,?
CCc1ccc(OC(=O)CSc2nnc(-c3ccc(OC)c(OC)c3)o2)cc1,.,.,-1.7%,.,-2.8%,-0.7%
CC(C)CCN(C(=O)c1cc(=O)[nH]c2ccccc12)c1c(N)n(Cc2ccccc2)c(=O)[nH]c1=O,.,.,24.7%,0.0%,6.5%,-6.4%
COc1ccc(Cc2cc(NCc3ccccc3)c3ncn(C(C)C)c3c2)cc1,.,.,-17.1%,?,?,20.6µM*
COc1ccc(C=O)cc1COC(=O)COc1ccc(Cl)cc1Cl,.,.,15.1%,.,.,.
CN(C)CCCN(C(=O)c1ccc(S(=O)(=O)N2CCOCC2)cc1)c1nc2cc3c(cc2s1)OCO3,18.8%,-1.5%,-8.8%,6.0%,3.6%,0.5%
N/C(CCS(=O)(=O)c1ccc(Cl)cc1)=N\OC(=O)c1ccc(Cl)cc1,-0.6%,-9.1%,40.3%,-1.3%,?,20.6µM*
O=C(c1ccc(F)cc1)c1cn(Cc2ccccc2F)c2cc3c(cc2c1=O)OCCO3,.,.,6.2%,.,?,20.6µM*
COc1ccc(S(=O)(=O)Nc2ccc(Cc3ccncc3)cc2)cc1C,31.8%,22.4µM*,.,?,13µM*,?
O=C(Nc1cccc2ccccc12)c1ccccc1NS(=O)(=O)c1cccc2cccnc12,-12.7%,2.1%,7.6%,-3.0%,-0.7%,-23.2%
CCc1cc(C(=O)N2CCCC(CCC(=O)N3CCN(c4ccccn4)CC3)C2)no1 (stereo not drawn),17.3%,-15.3%,17.0%,?,-4.3%,?
COc1cccc(N2CCN(c3ncnc4c3cnn4-c3ccc(C)cc3C)CC2)c1,36.4%,-13.0%,-13.3%,3.26µM*,1.84µM*,2.59µM*
Cc1cccc(CN2CCC(CNC(=O)c3cccc4c3SCCC4=O)CC2)c1,.,.,1.1%,.,.,.
CC(C)NC(=O)CCSc1nc(-c2ccc3c(c2)OCO3)cc(C(F)(F)F)n1,.,.,-20.3%,.,13µM*,8.2µM*
Cc1nc2c3cc(F)ccc3n(Cc3ccccc3F)c2s1,25.7%[10 µM],-87.7%,-16.1%,?,7.31µM*,?
COc1cccc(/C=C2\SC(=S)N(CCCC(=O)N3CCCCC3CCO)C2=O)c1 (stereo not drawn),3.55µM*,2.82µM*,0.0%,?,?,16.4µM*
Cc1ccc(F)cc1NC(=O)/C=C/c1ccc(S(=O)(=O)N2CCOCC2)cc1,.,.,-5.7%,23.1µM*,?,?
COCCCNC(=O)c1c(N)n(-c2ccc3c(c2)OCO3)c2nc3ccccc3nc12,3.1%,?,?,-23.9%,?,?
SMILES,RORg inh,VP16 counter,ALOX12 inh,ELG1 DNA repair,TDP1 cell CPT,TDP1 cell noCPT
CN1C(=C2C(=O)OC(C)(C)OC2=O)Sc2ccccc21,?,-0.5%,-19.4%,?,?,18.4µM*
CCOc1ccccc1CN1CCN(Cc2c[nH]c3ccccc23)CC1CCO (stereo not drawn),0.4%,-4.8%,25.0%,-9.2%,9.2µM*,16.4µM*
COC(=O)c1cn(C(=O)c2ccc(C)c(C)c2)c2ccccc12,-1.0%,?,20.7%,-17.3%,?,20.6µM*
OC(CN1CCCCCC1)CN(c1ccccc1)c1ccccc1 (stereo not drawn),?,?,i,-23.2%,?,?
COc1ccc(C(NC(=O)c2cccc(Cl)c2)NC(=O)c2cccc(Cl)c2)cc1,.,.,9.4%,.,.,.
COc1ccc(CC(=O)N(C)C2CCc3ccccc3C2)cc1 (stereo not drawn),.,.,-4.7%[176 µM],.,.,.
CCCN1C(=O)C(Cc2nc3ccccc3c(=O)n2C)c2ccccc21 (stereo not drawn),7.8%,-0.7%,0.0%,?,?,?
COc1cc2nc(SCc3ccc(C(F)(F)F)cc3)n(Cc3cccs3)c(=N)c2cc1OC,13.0%,?,-15.1%,-14.6%,-5.4%,20.9%
Cn1c(O)c(/C=C2\C=Nc3ccccc32)sc1=Nc1ccc(C(=O)O)cc1,-17.8%,-1.6%,?,-7.3%,0.1%,11.6%
Cc1nc2cc(NC(=O)c3ccc[n+]([O-])c3)ccc2o1,.,.,-23.6%,.,.,.
CC1=C(C(=O)N2CCOCC2)CC(CC(=O)NCc2ccco2)C(=O)N1Cc1ccc(C(C)(C)C)cc1 (stereo not drawn),.,.,3.5%,.,29.1µM*,20.6µM*
